Laboratory results published in PubChem BioAssay (NCI).
About 79,000 compounds went through this panel and 15% of them were active in at least one assay; those are over-represented in the sample as a whole. Calls of active or inactive are those of the source. Cut-off read from the data, not from the text of the source: active = growth inhibition above about 70%; inactive = the rest.

Columns and labels:
[1] = NCI Yeast Anticancer Drug Screen. Data for the wt1 strain (AID 149);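 note: 0% = growth of vehicle-treated wt1 cultures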; settings: S. cerevisiae wt1 strain (SPY 50644) growth inhibition, hits give high values
In short: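 Compounds are added to wt1 yeast cultures. Growth is then measured. Inhibition is expressed relative to vehicle-treated controls.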

[2] = NCI Yeast Anticancer Drug Screen. Data for the rad50EPP+ strain (AID 151);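 note: 0% = growth of vehicle-treated control cultures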; settings: S. cerevisiae rad50 mutant strain, hits give high values
In short: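 Yeast strain carrying rad50 alteration (rad50EPP+) exposed to compounds; growth inhibition measured relative to vehicle-treated controls.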

[3] = NCI Yeast Anticancer Drug Screen. Data for the mgt1 strain (AID 153); settings: S. cerevisiae mgt1 mutant growth inhibition, hits give high values
In short: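 Yeast mgt1 strain (DNA repair/cell-cycle alteration panel) exposed to compounds; growth inhibition measured relative to vehicle-treated controls.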

[4] = NCI Yeast Anticancer Drug Screen. Data for the rad50 strain (AID 155);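 note: 0% = growth of vehicle-only cultures of the same strain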; settings: S. cerevisiae rad50 strain growth inhibition, hits give high values
In short: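 Inhibition values express reduced yeast growth in compound-treated cultures relative to vehicle-treated controls.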

[5] = NCI Yeast Anticancer Drug Screen. Data for the mec2-1 strain (AID 157); settings: S. cerevisiae mec2-1 strain, hits give high values
In short: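 mec2-1 yeast strain, carrying an alteration in DNA damage repair or cell cycle control, was exposed to compounds; growth inhibition was measured relative to vehicle-treated controls.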

[6] = NCI Yeast Anticancer Drug Screen. Data for the rad14 strain (AID 159);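 note: 0% = growth of vehicle-treated control cultures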; settings: S. cerevisiae rad14 strain growth inhibition, hits give high values
In short: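 A mutant yeast strain defective in DNA damage repair is treated with compound; inhibition of its growth is scored against untreated, vehicle-exposed cultures.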

[7] = NCI Yeast Anticancer Drug Screen. Data for the sgs1 mgt1 strain (AID 161);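 note: 0% = growth of cultures given vehicle only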; settings: S. cerevisiae sgs1 mgt1 strain, hits give high values
In short: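 Growth of a repair-deficient yeast mutant was monitored after compound treatment and expressed as inhibition relative to vehicle-treated cultures.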

[8] = at 5.0 µM (retest, dose inferred, filed as 0.5)
[9] = at 50.0 µM (retest, dose inferred, filed as 5.0)

Measured: growth inhibition

COC1=C(N=[N+]=[N-])C(=O)c2ncccc2C1=O
active: [1]; at 100.0 µM 92% | [2]; at 11.0 µM 89% | [2]; at 33.0 µM 94% | [2]; at 100.0 µM 95% | [3]; at 33.0 µM 81% | [3]; at 100.0 µM 94% | [4]; at 3.7 µM 84% | [4]; [8] 86% | [4]; at 11.0 µM 93% | [4]; at 33.0 µM 94% | [4]; [9] 95% | [4]; at 50.0 µM 82.2% | [4]; at 100.0 µM 95% | [5]; at 33.0 µM 93% | [5]; [9] 94% | [5]; at 50.0 µM 85.5% | [5]; at 100.0 µM 96% | [6]; at 33.0 µM 91% | [6]; at 100.0 µM 96% | [7]; [9] 93%
inactive: [1]; at 1.2 µM 3% | [1]; at 3.7 µM 6% | [1]; at 11.0 µM 10% | [1]; at 33.0 µM 52% | [2]; at 1.2 µM 31% | [2]; at 3.7 µM 60% | [3]; at 1.2 µM 10% | [3]; at 3.7 µM 7% | [3]; at 11.0 µM 31% | [4]; at 1.2 µM 56% | [5]; at 1.2 µM 6% | [5]; at 3.7 µM 38% | [5]; [8] 38% | [5]; at 11.0 µM 68% | [6]; at 1.2 µM -2% | [6]; at 3.7 µM 10% | [6]; at 11.0 µM 44% | [7]; [8] 42%
